PubChem BioAssay (Tox21)
Inconclusive results are not listed. A call without a number means that no potency is given here. Values without a mark were called inactive. Active and inactive are the calls of the source. Unless noted, calls come from the whole dose curve; as a rule, active = well fitted curve in the direction sought with a large enough effect in the repeat runs; inconclusive = weak or mixed curves; inactive = no such curve, though single readings can be large; an effect the other way counts as inactive or inconclusive.

Legend:
[1] = qHTS assay to identify small molecule that activate the aryl hydrocarbon receptor (AhR) signaling pathway - cell viability counter screen (AID 743086); note: nearly all actives have a fitted effect of over 45% in size; note: potency is the fitted concentration of half-maximal effect
Method in brief: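 Cytotoxicity counter screen: CellTiter-Fluor signal (30 min, 37 C) in 4000 HepG2 cells/well carrying the DRE-luciferase reporter, following 24 h compound exposure at 37 C.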

[2] = biological target: Peroxisome proliferator-activated receptor gamma (Homo sapiens) (UniProt P37231); assay: qHTS assay to identify small molecule agonists of the peroxisome proliferator-activated receptor gamma (PPARg) signaling pathway (AID 743094; active = well fitted activation curve with a large enough effect in the signal ratio in the repeat runs, not every such curve was filed as active; the % refers to the signal ratio)
Sequence of Peroxisome proliferator-activated receptor gamma (Homo sapiens) (P37231 whole entry, looked up): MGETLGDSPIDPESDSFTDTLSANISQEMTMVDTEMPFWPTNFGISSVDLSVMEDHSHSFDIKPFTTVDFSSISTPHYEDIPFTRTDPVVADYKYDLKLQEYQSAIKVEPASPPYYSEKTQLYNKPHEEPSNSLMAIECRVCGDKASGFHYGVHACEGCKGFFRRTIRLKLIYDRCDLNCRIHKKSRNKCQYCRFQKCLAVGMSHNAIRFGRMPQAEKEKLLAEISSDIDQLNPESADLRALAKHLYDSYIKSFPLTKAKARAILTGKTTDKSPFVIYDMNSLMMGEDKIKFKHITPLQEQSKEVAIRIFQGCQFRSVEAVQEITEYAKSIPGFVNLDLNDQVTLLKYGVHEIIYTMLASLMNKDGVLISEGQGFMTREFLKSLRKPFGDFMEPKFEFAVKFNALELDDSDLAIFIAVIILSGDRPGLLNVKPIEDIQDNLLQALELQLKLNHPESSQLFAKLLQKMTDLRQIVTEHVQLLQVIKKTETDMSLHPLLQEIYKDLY
Method in brief: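 HEK293H PPARg-bla cells, 5 h settle at 37C/5% CO2; compound (DMSO) 17 h, 37C; B/G FRET substrate 1 h RT; fluorescence intensity read-out. qHTS format.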

[3] = biological target: Peroxisome proliferator-activated receptor gamma (Homo sapiens) (UniProt P37231); assay: qHTS assay to identify small molecule antagonists of the peroxisome proliferator-activated receptor gamma (PPARg) signaling pathway (AID 743191; calls by dose curve; note: series mostly up to about 63 µM; nearly all actives have a fitted effect of over 30% in size)
Method in brief: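 Beta-lactamase reporter under UAS control in HEK293H PPARg-bla cells; compound treatment 17 h at 37C. Read-out: fluorescence intensity after 1 h room-temperature incubation with LiveBLAzer B/G FRET substrate.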

[4] = qHTS assay for small molecule agonists of the antioxidant response element (ARE) signaling pathway (AID 743202; active = well fitted activation curve with a large enough effect in the signal ratio in the repeat runs, not every such curve was filed as active; the % refers to the signal ratio)
Method in brief: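 After 16 hours of compound treatment at 37 C, HepG2 cells with a stably integrated ARE-driven beta-lactamase reporter were loaded 2 hours at room temperature with LiveBLAzer B/G FRET substrate and fluorescence intensity measured.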

[5] = qHTS assay for small molecule agonists of the antioxidant response element (ARE) signaling pathway - cell viability counter screen (AID 743203; calls by dose curve; note: nearly all actives have a fitted effect of over 55% in size)
Method in brief: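 Luminescence read-out (CellTiter-Glo, 30 min at room temperature) measured cell viability in the same wells as the ARE beta-lactamase reporter. HepG2 ARE-bla cells were treated with compounds for 16 hrs at 37C/5% CO2.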

[6] = qHTS assay for small molecule activators of the heat shock response signaling pathway - cell viability counter screen (AID 743209); note: nearly all actives have a fitted effect of over 50% in size
Method in brief: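 HSE-bla HeLa; 1500 cells/well; overnight 37 C, 5% CO2; compound 5 h 37 C; LiveBLAzer B/G substrate 2.5 h RT; CellTiter-Glo 30 min RT; luminescence.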

[7] = qHTS assay for small molecule activators of the heat shock response signaling pathway (AID 743210; active = well fitted activation curve with a large enough effect in the signal ratio in the repeat runs, with a control signal flat, not every such curve was filed as active; the % refers to the signal ratio; note: series mostly up to about 63 µM)
Method in brief: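 Compound exposure lasted 5 h at 37 C in HeLa cells carrying a heat-shock-element-driven beta-lactamase reporter. Read-out: fluorescence intensity after 2.5 h room-temperature loading with LiveBLAzer B/G FRET substrate.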

[8] = qHTS assay to identify small molecule agonists of the peroxisome proliferator-activated receptor delta (PPARd) signaling pathway - cell viability counter screen (AID 743211); note: nearly all actives have a fitted effect of over 55% in size
Method in brief: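 PPARd-bla HEK293H cells (UAS-beta-lactamase reporter) were treated with compounds for 17 h at 37 C. Viability was then read in the same wells by CellTiter-Glo luminescence after 30 min at room temperature.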

[9] = qHTS assay to identify small molecule antagonists of the peroxisome proliferator-activated receptor delta (PPARd) signaling pathway - cell viability counter screen (AID 743213); note: nearly all actives have a fitted effect of over 50% in size
Method in brief: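 Agonist-stimulated (L165041, 300 nM final) HEK293H PPARd UAS-bla cells are exposed to compounds for 17 h at 37 C, and ATP-based luminescence (CellTiter-Glo) from the same wells reports cytotoxicity.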

[10] = qHTS assay to identify small molecule antagonists of the farnesoid-X-receptor (FXR) signaling pathway - cell viability counter screen (AID 743221; active = well fitted cell-killing curve with a large enough effect in the repeat runs, not every such curve was filed as active; note: nearly all actives have a fitted effect of over 50% in size)
Method in brief: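 FXR-UAS-bla HEK 293T cells were treated with test compounds plus chenodeoxycholic acid (50 uM final) for 16 h at 37 C. Cell viability in the same wells was then read as CellTiter-Glo luminescence after 30 min at room temperature.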

[11] = biological target: Vitamin D3 receptor (Homo sapiens) (UniProt P11473); assay: qHTS assay to identify small molecule antagonists of the vitamin D receptor (VDR) signaling pathway (AID 743223; active = well fitted inhibition curve with a large enough effect in the signal ratio in the repeat runs, not every such curve was filed as active; the % refers to the signal ratio)
Sequence of Vitamin D3 receptor (Homo sapiens) (P11473 whole entry, looked up): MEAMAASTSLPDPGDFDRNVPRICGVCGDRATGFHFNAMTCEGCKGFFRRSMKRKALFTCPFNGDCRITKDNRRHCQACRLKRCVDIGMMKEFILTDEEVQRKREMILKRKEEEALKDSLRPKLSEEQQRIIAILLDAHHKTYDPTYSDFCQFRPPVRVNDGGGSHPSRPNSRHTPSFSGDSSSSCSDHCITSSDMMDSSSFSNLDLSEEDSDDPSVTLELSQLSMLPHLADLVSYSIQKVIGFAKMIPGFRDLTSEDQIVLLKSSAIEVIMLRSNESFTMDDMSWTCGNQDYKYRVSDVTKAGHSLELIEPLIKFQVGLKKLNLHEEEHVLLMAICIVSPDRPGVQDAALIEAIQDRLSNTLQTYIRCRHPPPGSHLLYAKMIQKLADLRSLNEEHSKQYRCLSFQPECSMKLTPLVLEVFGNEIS
Method in brief: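 VDR-bla cells were plated, incubated 4 h at 37C, then given compound and 1alpha,25-dihydroxyvitamin D3 (3 nM final). After 16 h at 37C, LiveBLAzer B/G FRET substrate was added for 2 h at room temperature and fluorescence read.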

[12] = qHTS assay to identify small molecule agonists of the vitamin D receptor (VDR) signaling pathway - cell viability counter screen (AID 743224); note: series mostly up to about 63 µM; nearly all actives have a fitted effect of over 50% in size
Method in brief: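 Cytotoxicity counter screen: VDR-bla cells, 16 h compound exposure at 37C, 5% CO2; CellTiter-Glo luminescence, 30 min RT, same wells as bla read.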

[13] = qHTS assay to identify small molecule antagonists of the peroxisome proliferator-activated receptor gamma (PPARg) signaling pathway - cell viability counter screen (AID 743194); settings: Potency: co-treated with 50 nM rosiglitazone; note: nearly all actives have a fitted effect of over 55% in size
Method in brief: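 Viability was measured as CellTiter-Glo luminescence in GeneBLAzer PPARg UAS-bla HEK293H cells. These cells had been exposed 17 h at 37 C to compounds together with rosiglitazone at 50 nM final, with the beta-lactamase readout taken in the same wells.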

[14] = biological target: Peroxisome proliferator-activated receptor delta (Homo sapiens) (UniProt Q03181); assay: qHTS assay to identify small molecule antagonists of the peroxisome proliferator-activated receptor delta (PPARd) signaling pathway (AID 743215; active = well fitted inhibition curve with a large enough effect in the signal ratio in the repeat runs, not every such curve was filed as active; the % refers to the signal ratio; note: series mostly up to about 62 µM)
Sequence of Peroxisome proliferator-activated receptor delta (Homo sapiens) (Q03181 whole entry, looked up): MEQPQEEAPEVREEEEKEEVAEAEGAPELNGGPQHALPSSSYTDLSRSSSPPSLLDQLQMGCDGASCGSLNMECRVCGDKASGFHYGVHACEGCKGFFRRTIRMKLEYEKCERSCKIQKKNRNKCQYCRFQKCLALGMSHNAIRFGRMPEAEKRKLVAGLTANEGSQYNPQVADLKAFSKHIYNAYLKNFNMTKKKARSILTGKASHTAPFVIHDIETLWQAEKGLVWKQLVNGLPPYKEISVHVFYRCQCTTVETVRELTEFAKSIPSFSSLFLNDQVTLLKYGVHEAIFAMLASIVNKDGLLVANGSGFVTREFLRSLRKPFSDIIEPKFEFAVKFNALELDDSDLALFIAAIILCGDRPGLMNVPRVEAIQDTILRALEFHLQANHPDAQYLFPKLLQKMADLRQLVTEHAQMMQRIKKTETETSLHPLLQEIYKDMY
Method in brief: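 HEK293H GeneBLAzer PPARd UAS-bla reporter cells; cpd + L165041 300 nM final, 17 h 37 C; LiveBLAzer B/G FRET substrate 2 h RT; fluorescence intensity read-out. Antagonist mode.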

[15] = biological target: Bile acid receptor (Homo sapiens) (UniProt Q96RI1); assay: qHTS assay to identify small molecule antagonists of the farnesoid-X-receptor (FXR) signaling pathway (AID 743217; active = well fitted inhibition curve with a large enough effect in the signal ratio in the repeat runs, not every such curve was filed as active; the % refers to the signal ratio)
Sequence of Bile acid receptor (Homo sapiens) (Q96RI1 whole entry, looked up): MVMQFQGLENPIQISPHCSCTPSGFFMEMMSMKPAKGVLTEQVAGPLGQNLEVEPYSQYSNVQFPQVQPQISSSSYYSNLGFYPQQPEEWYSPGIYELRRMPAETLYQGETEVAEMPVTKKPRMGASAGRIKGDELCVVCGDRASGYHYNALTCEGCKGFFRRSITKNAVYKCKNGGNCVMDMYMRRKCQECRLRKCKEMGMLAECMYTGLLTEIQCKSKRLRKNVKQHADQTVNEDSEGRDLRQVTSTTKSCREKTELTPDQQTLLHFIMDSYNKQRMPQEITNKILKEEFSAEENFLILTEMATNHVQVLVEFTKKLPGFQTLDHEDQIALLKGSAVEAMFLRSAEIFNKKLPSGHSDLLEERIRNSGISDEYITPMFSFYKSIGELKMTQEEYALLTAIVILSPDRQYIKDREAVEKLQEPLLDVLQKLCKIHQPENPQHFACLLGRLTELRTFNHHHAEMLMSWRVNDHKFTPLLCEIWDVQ
Method in brief: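 Read-out: beta-lactamase FRET fluorescence (LiveBLAzer B/G substrate, 2 h, room temperature) in GeneBLAzer FXR-UAS-bla HEK 293T cells. Compounds were co-dosed with 50 uM chenodeoxycholic acid (final) and incubated 16 h at 37 °C.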

[16] = qHTS assay to identify small molecule agonists of the farnesoid-X-receptor (FXR) signaling pathway - cell viability counter screen (AID 743218); note: nearly all actives have a fitted effect of over 45% in size
Method in brief: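 Luminescence from CellTiter-Glo, read after 30 min at RT, reports viability of GeneBLAzer FXR-UAS-bla HEK 293T cells treated 16 h with compounds in the wells used for the beta-lactamase reporter.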

[17] = biological target: Bile acid receptor (Homo sapiens) (UniProt Q96RI1); assay: qHTS assay to identify small molecule agonists of the farnesoid-X-receptor (FXR) signaling pathway (AID 743220; active = well fitted activation curve with a large enough effect in the signal ratio in the repeat runs, not every such curve was filed as active; the % refers to the signal ratio)
Method in brief: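 FXR-UAS-bla HEK 293T cells carrying a UAS-driven beta-lactamase reporter were plated for 5 h at 37C/5% CO2, then exposed to DMSO-dissolved Tox21 10K compounds for 16 h at 37C. A LiveBLAzer B/G FRET substrate was loaded for 2 h at room temperature before fluorescence reading.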

[18] = biological target: Vitamin D3 receptor (Homo sapiens) (UniProt P11473); assay: qHTS assay to identify small molecule agonists of the vitamin D receptor (VDR) signaling pathway (AID 743222; calls by dose curve)
Method in brief: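 Beta-lactamase reporter readout (LiveBLAzer B/G FRET, 2 h RT) in VDR-bla cells after 16 h compound treatment at 37C, 5% CO2; cells pre-incubated 4 h before pin transfer of DMSO solutions.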

[19] = biological target: Peroxisome proliferator-activated receptor delta (Homo sapiens) (UniProt Q03181); assay: qHTS assay to identify small molecule agonists of the peroxisome proliferator-activated receptor delta (PPARd) signaling pathway (AID 743212; calls by dose curve)
Method in brief: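 Beta-lactamase reporter readout: a ratiometric FRET signal from the LiveBLAzer substrate after 2 h at room temperature. Compound exposure at 37 °C in PPARδ-bla HEK293H cells driven by an upstream activator sequence.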

Compound	Potency [1]	outcome [2]	Potency [3]	Potency [4]	Potency [5]	Potency [6]	Potency [7]	Potency [8]	Potency [9]	Potency [10]	outcome [11]	Potency [12]	Potency [13]	Potency [14]	outcome [15]	Potency [16]	outcome [17]	outcome [18]	outcome [19]
Cc1ccc(-c2nc3ccc(C)cn3c2CC(=O)N(C)C)cc1	inactive	inactive	inactive	inactive	inactive	inactive	inactive	inactive	inactive	inactive	inactive	inactive							
O=C(O)c1c(Cl)ccc2cc(Cl)cnc12	inactive	inactive			inactive	inactive	inactive	inactive		inactive	inactive	inactive	inactive	inactive	inactive	inactive	inactive	inactive	
O=C(O)C(F)(F)C(F)(F)C(F)(F)C(F)(F)C(F)(F)C(F)(F)F	inactive	inactive			inactive	inactive	inactive	inactive	inactive	inactive	inactive	inactive		inactive	inactive	inactive	inactive	inactive	
COc1ccccc1OC	inactive	inactive	inactive	inactive	inactive	inactive	inactive	inactive	inactive	inactive		inactive		inactive		inactive		inactive	inactive
Clc1nc(Cl)nc(Nc2ccccc2Cl)n1	inactive	inactive	inactive		inactive	inactive	inactive	inactive	inactive			inactive				inactive		inactive	inactive
CCCN1CCC[C@@H]2Cc3nc(N)ncc3C[C@H]21	inactive	inactive	inactive		inactive	inactive	inactive	inactive		inactive	inactive	inactive	inactive			inactive		inactive	
CCc1cc(OC)c(C[C@H](C)N)cc1OC	63.7 µM (active)	inactive			inactive	inactive	inactive	inactive			inactive	inactive	inactive	inactive	inactive	inactive	inactive	inactive	inactive
CCOP(=O)(CN(CCO)CCO)OCC	inactive	inactive	inactive		inactive	inactive	inactive	inactive		inactive	inactive	inactive		inactive		inactive		inactive	inactive
c1ccc2c(c1)CCNC2	inactive		inactive	inactive	inactive	inactive	inactive	inactive	inactive	inactive	inactive	inactive	inactive	inactive		inactive		inactive	inactive
CCCCCCC(=O)CCCCCC/C=C/C[C@@H](O)[C@H](O)[C@@](N)(CO)C(=O)O	inactive	inactive			inactive	inactive	inactive	inactive	inactive		inactive	inactive		inactive				inactive	inactive
CN(CCO)CCO	inactive	inactive	inactive		inactive	inactive	inactive	inactive		inactive	inactive	inactive		inactive	inactive		inactive	inactive	inactive
O=S1(=O)OCCO1	inactive	inactive	inactive	inactive	inactive	inactive	inactive	inactive	inactive		inactive	inactive		inactive		inactive	inactive	inactive	inactive
C=CCCC#N	inactive	inactive		inactive	inactive		inactive	inactive		inactive		inactive	inactive			inactive	inactive		
CN1COCN(Cc2cnc(Cl)s2)/C1=N\[N+](=O)[O-]	inactive	inactive		inactive	inactive	inactive	inactive	inactive		inactive	inactive	inactive		inactive	inactive	inactive	inactive	inactive	inactive
CCOP(=S)(OCC)Oc1ccc(Cl)cc1Cl	inactive	inactive	inactive		inactive	inactive	inactive	inactive	inactive		inactive	inactive		inactive		inactive		inactive	inactive
ClCC1CO1 (stereo unspecified)	inactive	inactive	inactive	inactive	inactive		inactive	inactive		inactive	inactive	inactive	inactive	inactive		inactive		inactive	inactive
Cc1ccc2c(c1)C1CN(C)CCC1N2 (stereo unspecified)	inactive	inactive		inactive	inactive	inactive	inactive	inactive	inactive	inactive	inactive		inactive	inactive	inactive	inactive	inactive	inactive	inactive
CCNc1nc(Cl)nc(NC(C)(C)C)n1	inactive	inactive	inactive	inactive	inactive	inactive	inactive	inactive	inactive	inactive	inactive	inactive		inactive	inactive	inactive	inactive	inactive	inactive
